Our source for the Potency values is PubChem BioAssay (Tox21).

The nature of experiment [1]: qHTS assay to identify small molecule antagonists of the retinoid acid receptor (RAR) signaling pathway - cell viability counter screen (AID 1159551). Also: nearly all actives have a fitted effect of over 35% in size. Put shortly: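 Cells (C3RL4) are plated, incubated overnight, dosed with compound in DMSO, then given retinol at 1 uM final. After 6 h at 37 C, CellTiter-Glo is added and luminescence read following 30 min at room temperature.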

A short description of experiment [2]: qHTS assay to identify small molecule antagonists of the retinoic acid receptor (RAR) signaling pathway (AID 1159552; also: nearly all actives have a fitted effect of over 50% in size). A digest of the protocol: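 Quantitative HTS in C3RL4 RARE-luciferase reporter cells. Compounds were added with 1 uM (final) retinol; luminescence was read after 6 hr.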
The nature of experiment [3]: qHTS assay to identify small molecule antagonists of the estrogen related receptor (ERR) signaling pathway from Tox21 library - cell viability counter screen (AID 1224834). Also: nearly all actives have a fitted effect of over 30% in size. Put shortly: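 ERR cells, 2,000/well; 6 h settle at 37 C/5% CO2; pin-tool compound transfer in DMSO; 17.5 h at 37 C; CellTiter-Fluor, 30 min; fluorescence intensity.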
(qHTS replaces the single test concentration by a dilution series.)

Inconclusive results are not listed. The source made the active and inactive calls. Calls follow the shape of the dose curve; as a rule, active = well fitted curve in the direction sought with a large enough effect in the repeat runs; inconclusive = weak or mixed curves; inactive = no such curve, though single readings can be large; an effect the other way counts as inactive or inconclusive.
Potency is read from the fitted curve at half-maximal effect.

As for `Clc1cc(Cl)c(-c2c(Cl)c(Cl)cc(Cl)c2Cl)cc1Cl`, the Potency entry in experiment [1], in experiment [2] and in experiment [3] was “inactive” each time.

For the compound `CCC(C)c1ccccc1` (stereo unspecified), the Potency result in experiment [1], in experiment [2] and in experiment [3] was “inactive” throughout.

Turning to `CCOB(OCC)OCC`, the Potency result in experiment [1], in experiment [2] and in experiment [3] was “inactive” throughout.

Consider `CC(C)c1ccccc1N`, for which the Potency result in experiment [1], in experiment [2] and in experiment [3] was “inactive” in each case.

Consider `CCOC(/C=C(\C)CCC=C(C)C)OCC`, for which the Potency entry in experiment [1], in experiment [2] and in experiment [3] was “inactive” in each case.

As to `CC(=O)C=O`, the Potency result in experiment [1], in experiment [2] and in experiment [3] was “inactive” in each case.

Take `O=C1c2c(O)ccc([N+](=O)[O-])c2C(=O)c2c([N+](=O)[O-])ccc(O)c21`: the figures for the Potency in experiment [1], in experiment [2] and in experiment [3] were 48.1 µM (active), 27.1 µM (active) and 27.1 µM (active), respectively.

`C=CC(C)C#N` (stereo unspecified): the Potency result in experiment [1], in experiment [2] and in experiment [3] was “inactive” throughout.

As to `CCN=C1C=CC(=C(c2ccc(N(CC)CC)cc2)c2ccc(N(CC)CC)cc2)c2ccccc21`, the Potency in experiment [1] is 24.2 µM (active); in experiment [2] it was 4.83 µM (active); in experiment [3], 8.58 µM (active).

In the case of `CC[N+](CC)(CC)Cc1ccccc1`, the Potency result in experiment [1], in experiment [2] and in experiment [3] was “inactive” in each case.

With `CC(C)(C)c1n[nH]c(=O)n(N)c1=O`, the Potency result in experiment [1], in experiment [2] and in experiment [3] was “inactive” throughout.

Turning to `Cc1cccc(Br)c1`, the Potency entry in experiment [1], in experiment [2] and in experiment [3] was “inactive” in each case.

Take `Cc1cnccn1`: the Potency entry in experiment [1], in experiment [2] and in experiment [3] was “inactive” in each case.

For `CC(C)=CC1CC(C)CCO1` (stereo unspecified), the Potency entry in experiment [1], in experiment [2] and in experiment [3] was “inactive” throughout.

On to `O=C[C@H](O)[C@H](O)[C@H](O)CO`, for which the Potency result in experiment [1], in experiment [2] and in experiment [3] was “inactive” each time.

In the case of `C=CC(C)(CCC=C(C)C)OC(=O)/C=C/c1ccccc1` (stereo unspecified), the Potency entry in experiment [1], in experiment [2] and in experiment [3] was “inactive” throughout.

In the case of `CCNc1nc(NC(C)CC)nc(OC)n1` (stereo unspecified), the Potency entry in experiment [1], in experiment [2] and in experiment [3] was “inactive” each time.

With `O=C(O)Cc1ccc(OCCNC[C@H](O)c2ccccc2)cc1`, the Potency result in experiment [1], in experiment [2] and in experiment [3] was “inactive” each time.

For the compound `OCCC(O)CO` (stereo unspecified), the Potency result in experiment [1], in experiment [2] and in experiment [3] was “inactive” throughout.

Regarding `OCCCS`, the Potency result in experiment [1], in experiment [2] and in experiment [3] was “inactive” in each case.

Take `O=C1OC(OC(=O)c2cccnc2Nc2cccc(C(F)(F)F)c2)c2ccccc21` (stereo unspecified): the Potency entry in experiment [1], in experiment [2] and in experiment [3] was “inactive” in each case.

Consider `C=CC/C=C/C/C=C/C/C=C/C`, for which the Potency result in experiment [1], in experiment [2] and in experiment [3] was “inactive” throughout.
